This note sets out measurements from PubChem BioAssay (NCATS).

SMILES strings stand for the structures. Where “and” joins values, the source holds several entries; their conditions need not be identical. Equal values may be shown once. Records with an inconclusive call do not appear. Values without a mark were called inactive. Calls of active or inactive are those of the source. The call rests on the fitted dose curve; in most records, active means well fitted curve in the direction sought with a large enough effect; inconclusive means small, poorly fitted or top-dose-only effect, or another doubt; inactive means no such curve, though single readings can be large; an effect the other way counts as inactive or inconclusive.

For assay [1], the target named is Cytochrome P450 3A7 (Homo sapiens) (UniProt P24462). The assay can be described thus: Cytochrome P450 family 3 subfamily A member 7 (CYP3A7) small molecule antagonists: luciferase biochemical qHTS assay (AID 1963596). Further: on the % scale 0 is the no-effect control and ±100 the full control effect; nearly all actives have a fitted effect of over 40% in size. Conditions: P450-Glo CYP3A7 enzyme luminescence, 1 h; series mostly up to 57.4 µM. The essentials:
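P450-Glo luminescent assay: CYP3A7 enzyme converts a proluciferin substrate to luciferin, detected by luciferase reagent; light proportional to activity. Compounds in DMSO preincubated 10 min with enzyme-substrate mix at room temperature, then NADPH regeneration added for 1 h.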
(qHTS replaces the single test concentration by a dilution series.)

Assay [2] can be described thus: Viability qHTS for spleen associated tyrosine kinase inhibitor (SYKi) naive MV4-11 cells (AID 1963823). Further: nearly all actives have a fitted effect of over 40% in size. Further: potency means the concentration at half of the fitted maximal effect. The following applies: MV4-11 AML viability, CellTiter-Glo luminescence, 72 h; series mostly up to 45 µM. Put shortly:
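Luminescence from CellTiter-Glo, developed 10 min at room temperature, gave viability of MV4-11 cells never exposed to SYK inhibitor. Cells (500/well) had been incubated with compounds for 72 hr under standard culture conditions.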

Assay [3] in a line: Viability qHTS for spleen associated tyrosine kinase inhibitor (SYKi) drug resistant MV4-11 cells (AID 1963824). Further: nearly all actives have a fitted effect of over 35% in size. Further: potency means the concentration at half of the fitted maximal effect. The following applies: SYKi-resistant MV4-11 viability, CellTiter-Glo, 72 h; series mostly up to 45 µM. The essentials:
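SYK-inhibitor-resistant MV4-11 AML cells were seeded at 500 per well onto compound and cultured 72 hours (37 °C, 5% CO2). CellTiter-Glo was then added, and after 10 min at room temperature, luminescence gave viability.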

Assay [4] can be described thus: Cellular viability qHTS for adrenocortical cancer (ACC) cell line SW-13 (AID 1963989). Further: nearly all actives have a fitted effect of over 65% in size. Further: potency means the concentration at half of the fitted maximal effect.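 On activity (max response): cells grown in serum-free medium with ITS supplement; on the % scale 0 is the no-effect control and ±100 the full control effect.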 The following applies: SW-13 ACC cells viability, CellTiter-Glo, 48 h; activity (max response): stronger effect = lower value. Put shortly: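 SW-13 cells in ITS-supplemented serum-free DMEM were plated overnight, then exposed for 48 h at 37C to compound titrations (up to 46 uM final). Viability was read by CellTiter-Glo luminescence; four-parameter logistic fits gave IC50 and efficacy.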

Assay [5] is described as follows: Cellular viability qHTS for adrenocortical cancer (ACC) cell line NCI-H295R (AID 1963990). Further: nearly all actives have a fitted effect of over 60% in size. Further: potency means the concentration at half of the fitted maximal effect.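 On activity change, negative = viability loss: 0% = DMSO only wells and -100% = full killing with cytotoxic reference compound.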 The following applies: CellTiter-Glo ATP luminescence, 48 h; series mostly up to 46.1 µM. Put shortly: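 Luminescent ATP read-out (CellTiter-Glo, 20 min RT) after 48 h drug exposure of NCI-H295R cells; a titration up to 46 uM final. Data normalized to doxorubicin (100% inhibition) and DMSO (0%); 4-parameter fit gives IC50, max response.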

Cytochrome P450 3A7 (Homo sapiens), sequence (P24462 whole entry, looked up): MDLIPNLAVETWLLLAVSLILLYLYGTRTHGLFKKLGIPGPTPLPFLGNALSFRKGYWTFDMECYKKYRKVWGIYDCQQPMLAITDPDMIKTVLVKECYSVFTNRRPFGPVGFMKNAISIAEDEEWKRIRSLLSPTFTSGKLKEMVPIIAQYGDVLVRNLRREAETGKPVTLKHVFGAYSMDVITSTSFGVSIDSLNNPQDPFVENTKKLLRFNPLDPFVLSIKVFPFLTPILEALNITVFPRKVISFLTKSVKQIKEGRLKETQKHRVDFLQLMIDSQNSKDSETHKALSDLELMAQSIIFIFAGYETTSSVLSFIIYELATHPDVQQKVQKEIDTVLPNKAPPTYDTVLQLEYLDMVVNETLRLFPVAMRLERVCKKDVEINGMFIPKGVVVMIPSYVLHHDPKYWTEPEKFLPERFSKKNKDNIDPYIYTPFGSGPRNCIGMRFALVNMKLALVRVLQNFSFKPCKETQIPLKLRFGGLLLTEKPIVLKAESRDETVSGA

Turning to `CNCc1ccc(C)c(NC(=O)c2ccc(Nc3nc(-c4ccccc4)c4ccccc4n3)cc2)c1`, the Potency entry in assay [1] is “inactive”. For the same compound, the Potency in assay [2] was 7.42 µM (active); in assay [3] it was 7.42 µM (active); in assay [4] it was 28.2 µM (active); in assay [5], 6.31 µM (active).

For the compound `O=C(O)/C=C\C(=O)O`, the Potency entry in assay [1], in assay [2], in assay [3] and in assay [5] was “inactive” in each case. In assay [4], the activity (max response) was 6.23%.

On to `COc1ccc(CCC(C)=O)cc1`, for which the Potency entry in assay [1], in assay [2], in assay [3] and in assay [5] was “inactive” in each case. Moreover, in assay [4], the activity (max response) is -3.66%.

Take `COc1cc2c(cc1OC(C)C)[C@H](c1ccc(Cl)cc1)N(c1ccc(N(C)CC3CCC(N4CCN(C)C(=O)C4)CC3)cc1)C(=O)C2` (stereo not given in full): the Potency entry in assay [1] is “inactive”. The Potency in assay [2] is 11.8 µM (active); in assay [3], 9.2 µM (active) and 8.33 µM (active); in assay [4] it was 25.1 µM (active); in assay [5], 22.4 µM (active).

Take `CN1CCN(CC(=O)N2c3ccccc3C(=O)Nc3cccnc32)CC1`: the activity change, negative = inhibition in assay [1] is 12.3% [at 4.83 µM]. Moreover, the viability (% of control) in assay [2] is 98.6% [at 4.97 µM]. For the same compound, the viability, % of control in assay [3] was 96.6% [at 4.97 µM]. Further, in assay [4], the activity (max response) was -3%. In addition, the activity change, negative = viability loss in assay [5] is -2.51% [at 3.81 µM].

As to `CCC(C(=O)NC(=O)NC(C)=O)c1ccccc1` (stereo not given), the Potency result in assay [1], in assay [2], in assay [3] and in assay [5] was “inactive” throughout. Further, the activity (max response) in assay [4] was -1.46%.

Regarding `COC(=O)Nc1nc2ccc(C(=O)C3CC3)cc2[nH]1`, the Potency result in assay [1] is “inactive”. The Potency in assay [2] is 1.06 µM (active); in assay [3] it was 0.75 µM (active); in assay [4] it was 0.731 µM (active); in assay [5], 0.461 µM (active).

On to `CC(=O)CCC(=O)O`, for which the Potency entry in assay [1], in assay [2], in assay [3] and in assay [5] was “inactive” each time. Moreover, the activity (max response) in assay [4] was 9%.

Take `NCC(=O)CCC(=O)O`: the Potency entry in assay [1], in assay [2], in assay [3] and in assay [5] was “inactive” in each case. The activity (max response) in assay [4] is 16.5%.
